In the library only some 1.8% were active in any assay of this set; here they are far more common.
TLR4-MyD88 BLA: inhibitors of human TLR4-MyD88 binding; O00206+Q99836; inhibition, % at 8.4 µM; HeLa CL3-4 TLR4/MyD88 BLA complementation, FRET ratio; hit rate 0.18% among 200,000; in the data active = inhibition above about 25%
Mcl1 Bid PPI: Mcl-1/Bid interaction inhibition. Q07820. TR-FRET Mcl-1/Bid-Dy647 peptide binding, 1536-well. inhibition, % at 21.7 µM. hit rate 0.97% among 220,000. AID 1021;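 active = compounds that cut the binding signal by more than half at the single screening dose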;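 also: His-tagged Mcl-1 with europium anti-His antibody binding Bid BH3 peptide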
Mcl1 Noxa PPI: disrupts binding of human Mcl-1 to Noxa peptide; Q07820; hit rate 1.5% among 220,000; inhibition, % at 21.7 µM; TR-FRET Mcl-1/Noxa peptide binding, 2 h;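 active = compounds that cut the protein-peptide binding signal by more than 50% relative to plate controls in a single-dose test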;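 also: His-tagged Mcl-1 with rhodamine Noxa BH3 peptide and terbium anti-His antibody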
TLR9-MyD88 inh: TLR9-MyD88 interaction inhibition | Q9NR96+Q99836 | CHO BLA complementation TLR9-MyD88, CCF4 FRET ratio | inhibition, % at 4.98 µM | hit rate 0.21% among 340,000;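 active = inhibition above the mean over all tested compounds plus 3 SD, cut at about 21% in these data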
NOD2 RIPK2 PPI: blocks binding of human NOD2 to RIPK2 | O43353 | CHO BLA complementation NOD2-RIPK2, CCF4 ratio | inhibition, % at 4.98 µM | hit rate 0.38% among 360,000 | AID 624267; in the data active = inhibition above about 21%
Target sequence (O43353 whole entry, looked up): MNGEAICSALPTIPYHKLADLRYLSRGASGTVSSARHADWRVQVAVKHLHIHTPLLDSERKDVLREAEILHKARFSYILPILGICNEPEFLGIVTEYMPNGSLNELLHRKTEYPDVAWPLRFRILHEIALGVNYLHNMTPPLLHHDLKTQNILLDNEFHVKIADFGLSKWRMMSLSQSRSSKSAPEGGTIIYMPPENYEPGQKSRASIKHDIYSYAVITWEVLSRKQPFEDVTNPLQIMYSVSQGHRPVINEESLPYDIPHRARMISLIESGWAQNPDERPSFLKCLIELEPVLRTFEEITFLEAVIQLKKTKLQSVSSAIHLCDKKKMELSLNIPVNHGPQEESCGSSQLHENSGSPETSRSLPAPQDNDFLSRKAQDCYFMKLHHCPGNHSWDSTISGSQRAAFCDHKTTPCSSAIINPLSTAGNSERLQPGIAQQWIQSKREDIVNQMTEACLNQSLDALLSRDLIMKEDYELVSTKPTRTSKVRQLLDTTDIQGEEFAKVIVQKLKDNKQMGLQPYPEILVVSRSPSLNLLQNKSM
Bim-Mcl-1: human Bim-Mcl-1 interaction inhibition. AID 1009. inhibition, % at 10 µM. Bead-based flow cytometry, Bim peptide-Mcl-1 binding. hit rate 0.1% among 190,000; in the data active = inhibition above about 40%
A number is an active result; n = inactive; x = no result shown; ! = not active in a repeat.

SMILES	TLR4-MyD88 BLA	Mcl1 Bid PPI	Mcl1 Noxa PPI	TLR9-MyD88 inh	NOD2 RIPK2 PPI	Bim-Mcl-1
Cn1c(SCC(=O)NC2CCCc3ccccc32)nnc1C1CC1 (stereo not drawn)	x	x	x	n	n	x
COc1cc(/C=C(/C#N)c2nc(-c3cc4ccccc4oc3=O)cs2)cc([N+](=O)[O-])c1O	x	96.6	97.8	x	x	x
Clc1ccc(C2=CSC3=NCCN23)c(Cl)c1	x	x	x	n	n	x
COC(=O)C1=C(C)N(Cc2ccco2)C(=O)/C1=C\c1ccc([N+](=O)[O-])cc1	n	n	n	n	n	n
CN(C)/C=C/C(=O)c1ccc(C(F)(F)F)cc1F	n	n	n	n	n	100
COc1ccccc1C=NN1C(=O)CSC1=S	x	x	x	n	n	x
COc1ccc(-n2cccc2/C=C2\C(=N)N3N=C(c4ccco4)SC3=NC2=O)cc1	n	81	87	n	n	n
COc1ccc(Cl)cc1C(=O)Nc1cccnc1Cl	x	x	x	n	n	x
Cc1cc(/C=C2/C(=O)NN(c3ccccc3)C2=O)c(C)n1-c1cccc(O)c1	n	n	87	n	n	n
Cc1nnc2ccc(-c3ccc(NC(=O)Cc4cccs4)cc3)nn12	x	n	68	n	n	x
Cc1cc(=O)n2nc(N3CCCC3C(=O)Nc3cccc(F)c3)sc2n1 (stereo not drawn)	x	x	x	n	n	x
O=C(NCc1cccc(C(F)(F)F)c1)c1ccc2nc([C@@H]3O[C@H](CO)[C@@H](O)[C@H]3O)[nH]c2c1	x	x	x	x	n	x
O=C1C(C=Nc2ccccc2O)=C(O)c2ccccc21	n	n	n	n	n	n
Cc1cc2oc(C(=O)Nc3ccc(S(=O)(=O)Nc4nccs4)cc3)cc(=O)c2cc1Cl	n	n	62	n	n	n
N#C/C(=C/c1ccc(-c2cc([N+](=O)[O-])ccc2Cl)o1)C(N)=O	x	56.6	69.5	n	n	x
COc1ccc(NC(=S)Nc2ccc3nccnc3c2)cc1	n	n	52	n	n	n
Cc1cc(C)cc(OCC(=O)N(Cc2ccccc2)C2CCS(=O)(=O)C2)c1 (stereo not drawn)	x	x	x	n	n	x
CCc1ccc(C(O)c2ncc(-c3ccc4ccccc4c3)[nH]2)cc1 (stereo not drawn)	x	x	x	x	n	x
CCc1nc(N)c(C#N)c(-c2ccc(OC)c(OC)c2)c1C	n	n	n	n	n	n
CCOc1cc(/C=C2\C(=N)N3N=C(S(=O)(=O)CC)SC3=NC2=O)ccc1OC(=O)c1ccco1	x	x	x	n	n	x
O=C(CSc1ccccc1)Nc1ccccc1C(=O)O	n	56	n	n	n	n
Cc1ccc(-n2[nH]c(C)c(C=Nc3ccc(S(=O)(=O)Nc4nccs4)cc3)c2=O)cc1C	n	n	60.7	n	n	n
Cc1cc(C)c(NC(=O)COC(=O)c2cccc3c2C(=O)c2ccccc2C3=O)c(C)c1	n	n	n	n	n	n
O=C(Cc1ccccc1)N/N=C/c1cc(Br)cc(Br)c1O	x	x	x	n	n	x
Cc1ccc(/C=C2/NC(=O)N(Cc3ccccc3)C2=O)o1	n	n	n	n	n	n
SMILES	TLR4-MyD88 BLA	Mcl1 Bid PPI	Mcl1 Noxa PPI	TLR9-MyD88 inh	NOD2 RIPK2 PPI	Bim-Mcl-1
CCN(CC)S(=O)(=O)c1ccc(OC)c(NC(=O)Cc2cccs2)c1	n	n	56	n	n	n
C/C(CC(=O)Nc1cccc(Br)c1)=N\NC(=O)c1ccc(O)cc1O	x	x	x	n	n	x
COc1ccc(NS(=O)(=O)c2ccc(NC(=S)NC(=O)/C=C/c3ccccc3)cc2)nn1	n	n	58	n	n	n
CCCCC(=O)N(C)c1c(CC)nc2c(OCC(=O)N(C)C)cccn12	x	x	x	x	n	x
C=C1C(=O)[C@]23C[C@H]1CC[C@H]2[C@]1(C)[C@@H](O)CC[C@@](C)(C(=O)O)[C@H]1C[C@@H]3O	x	x	x	x	n	x
O=C(CCl)c1ccc2c(c1)CCN2C(=O)C1CC1	n	n	n	x	x	n
CN(CC(=O)Nc1ccc(F)cc1)C(=O)CSc1nc2ncc(Cl)cc2[nH]1	n	n	67	n	n	n
O=C1NCCCC2c3c(cc(Br)c(O)c3Br)OC12N1CCOCC1 (stereo not drawn)	n	n	62.2	n	n	n
Cc1ccc(Nc2nc(-c3ccc(O)c(O)c3)cs2)nc1	n	n	54	x	x	n
CCc1nnc(NS(=O)(=O)c2ccc(NC(=S)NC(=O)/C=C/c3ccc(C(C)C)cc3)cc2)s1	n	100	x	n	n	n
CNc1ccc(Br)cc(C(=O)/C=C/c2cccc(Cl)c2Cl)c1=O	n	92	106	n	n	n
CCN(CC)CCNC(=O)c1ccc(CS(=O)(=O)c2ccc(Br)cc2)o1	n	58	n	n	n	n
CC(C)(C)C(=O)NC1CCN(S(C)(=O)=O)CC1	n	58	n	n	n	n

High-throughput results: PubChem, several laboratories
